Measurements reported in PubChem BioAssay AID1159580 (chemical genetic matrix, 2015).
The whole screen tested about 5,500 compounds, of which about 2,000 (36%) were called active. Roughly 18% stayed inconclusive and do not appear here. No stated cut-off is given here; in the data, active means normalized growth mostly below about 0.91 (no sharp cut-off); inconclusive means no clear call, values can overlap the other calls; inactive means mostly above about 0.92. The list shows a part of the results.

Test: chemical genetic growth profiling, strain panel (AID 1159580);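 further: tested at 20 µM; growth read once vehicle control cultures reached saturation at 30 °C; 1 = growth at the plate median or of vehicle wells; lower values mean less growth of the strain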
Details: growth OD

Measured: normalized growth

CCN(CC)C(=O)c1cccc(C)c1
inactive: S. cerevisiae deletion strains, locus YKL009W, strain mrt4, active compounds read low 0.956 | S. cerevisiae deletion strains, locus YKL068W, active compounds read low 0.989 | S. cerevisiae deletion strains, locus YKL085W, strain MDH1 (second series), active compounds read low 1 | S. cerevisiae deletion strains, locus YKL085W, strain MDH1, active compounds read low 1 | S. cerevisiae deletion strains, locus YKL160W, strain elf1, active compounds read low 1.02 | S. cerevisiae deletion strains, locus YKL190W, strain CNB1, active compounds read low 0.988 | S. cerevisiae deletion strains, locus YKR001C, strain vps1, active compounds read low 1.01 | S. cerevisiae deletion strains, locus YKR026C, strain gcn3, active compounds read low 1.04 | S. cerevisiae deletion strains, locus YKR091W, strain srl3, active compounds read low 1.03 | S. cerevisiae deletion strains, locus YLL001W, strain dnm1, active compounds read low 1.03 | S. cerevisiae deletion strains, locus YLL026W, active compounds read low 1.04 | S. cerevisiae deletion strains, locus YLL041C, strain sdh2, active compounds read low 1.03 | S. cerevisiae deletion strains, locus YLR027C, strain aat2, active compounds read low 1.02 | S. cerevisiae deletion strains, locus YLR039C, strain RIC1, active compounds read low 1.06 | S. cerevisiae deletion strains, locus YLR058C, strain SHM2, active compounds read low 1 | S. cerevisiae deletion strains, locus YLR102C, strain apc9, active compounds read low 0.999 | S. cerevisiae deletion strains, locus YLR113W, strain HOG1, active compounds read low 0.975 | S. cerevisiae deletion strains, locus YLR221C, strain rsa3, active compounds read low 1.02 | S. cerevisiae deletion strains, locus YLR258W, strain gsy2, active compounds read low 1.04 | S. cerevisiae deletion strains, locus YLR262C, strain YPT6 (second series), active compounds read low 1.03 | S. cerevisiae deletion strains, locus YLR262C, strain YPT6, active compounds read low 1.02 | S. cerevisiae deletion strains, locus YLR268W, strain sec22, active compounds read low 0.978 | S. cerevisiae deletion strains, locus YLR320W, strain mms22, active compounds read low 1.04 | S. cerevisiae deletion strains, locus YLR330W, strain CHS5, active compounds read low 0.993 | S. cerevisiae deletion strains, locus YLR342W, strain FKS1 (second series), active compounds read low 0.987 | S. cerevisiae deletion strains, locus YLR342W, strain FKS1, active compounds read low 1.01 | S. cerevisiae deletion strains, locus YLR357W, strain rsc2, active compounds read low 1.09 | S. cerevisiae deletion strains, locus YLR370C, strain arc18, active compounds read low 1.03 | S. cerevisiae deletion strains, locus YLR371W, strain rom2, active compounds read low 0.982 | S. cerevisiae deletion strains, locus YLR384C, strain iki3, active compounds read low 1.06 | S. cerevisiae deletion strains, locus YLR418C, strain cdc73, active compounds read low 1.05 | S. cerevisiae deletion strains, locus YML016C, strain PPZ1, active compounds read low 1.01 | S. cerevisiae deletion strains, locus YML032C, strain rad52, active compounds read low 0.995 | S. cerevisiae deletion strains, locus YML120C, strain ndi1, active compounds read low 1.02 | S. cerevisiae deletion strains, locus YML124C, strain tub3, active compounds read low 0.998 | S. cerevisiae deletion strains, locus YMR058W, strain fet3, active compounds read low 1.04 | S. cerevisiae deletion strains, locus YMR078C, strain ctf18, active compounds read low 0.994 | S. cerevisiae deletion strains, locus YMR125W, strain sto1, active compounds read low 1.03 | S. cerevisiae deletion strains, locus YMR129W, active compounds read low 1.03 | S. cerevisiae deletion strains, locus YMR205C, strain PFK2, active compounds read low 1.06 | S. cerevisiae deletion strains, locus YMR223W, strain ubp8, active compounds read low 1 | S. cerevisiae deletion strains, locus YMR231W, strain pep5, active compounds read low 1.03 | S. cerevisiae deletion strains, locus YMR263W, strain SAP30, active compounds read low 0.999 | S. cerevisiae deletion strains, locus YMR307W, strain GAS1, active compounds read low 1.02 | S. cerevisiae deletion strains, locus YNL067W, strain RPL9B, active compounds read low 1 | S. cerevisiae deletion strains, locus YNL071W, strain lat1, active compounds read low 1.02 | S. cerevisiae deletion strains, locus YNL128W, strain TEP1, active compounds read low 1 | S. cerevisiae deletion strains, locus YNL153C, strain GIM3, active compounds read low 0.999 | S. cerevisiae deletion strains, locus YNL183C, strain NPR1, active compounds read low 0.924 | S. cerevisiae deletion strains, locus YNL209W, strain ssb2, active compounds read low 1.02 | S. cerevisiae deletion strains, locus YNL233W, strain BNI4, active compounds read low 1.01 | S. cerevisiae deletion strains, locus YNL248C, strain rpa49, active compounds read low 1.02 | S. cerevisiae deletion strains, locus YNL250W, strain rad50, active compounds read low 0.994 | S. cerevisiae deletion strains, locus YNL271C, strain bni1, active compounds read low 1 | S. cerevisiae deletion strains, locus YNL298W, strain CLA4, active compounds read low 0.987 | S. cerevisiae deletion strains, locus YNL307C, strain MCK1, active compounds read low 1.01 | S. cerevisiae deletion strains, locus YNL322C, strain KRE1 (second series), active compounds read low 1.03 | S. cerevisiae deletion strains, locus YNL322C, strain KRE1, active compounds read low 1 | S. cerevisiae deletion strains, locus YNR049C, strain mso1, active compounds read low 1.03 | S. cerevisiae deletion strains, locus YNR052C, strain pop2, active compounds read low 0.987 | S. cerevisiae deletion strains, locus YOL006C, strain TOP1, active compounds read low 1.03 | S. cerevisiae deletion strains, locus YOL012C, strain htz1 0.893 | S. cerevisiae deletion strains, locus YOL147C, strain pex11, active compounds read low 0.998 | S. cerevisiae deletion strains, locus YOR001W, strain rrp6, active compounds read low 1.04 | S. cerevisiae deletion strains, locus YOR061W, strain CKA2, active compounds read low 1 | S. cerevisiae deletion strains, locus YOR069W, strain VPS5, active compounds read low 1.01 | S. cerevisiae deletion strains, locus YOR070C, strain gyp1, active compounds read low 1.02 | S. cerevisiae deletion strains, locus YOR080W, strain dia2, active compounds read low 1.04 | S. cerevisiae deletion strains, locus YOR083W, strain WHI5, active compounds read low 1.01 | S. cerevisiae deletion strains, locus YOR106W, strain vam3, active compounds read low 0.998 | S. cerevisiae deletion strains, locus YOR136W, strain idh2, active compounds read low 0.999 | S. cerevisiae deletion strains, locus YOR144C, strain elg1, active compounds read low 0.993 | S. cerevisiae deletion strains, locus YOR184W, strain ser1, active compounds read low 0.978 | S. cerevisiae deletion strains, locus YOR231W, strain MKK1, active compounds read low 0.971 | S. cerevisiae deletion strains, locus YOR265W, strain rbl2, active compounds read low 1.03 | S. cerevisiae deletion strains, locus YOR270C, strain vph1, active compounds read low 1.08 | S. cerevisiae deletion strains, locus YOR290C, strain snf2, active compounds read low 1.01 | S. cerevisiae deletion strains, locus YOR316C, strain cot1, active compounds read low 0.995 | S. cerevisiae deletion strains, locus YPL051W, strain arl3, active compounds read low 1.02 | S. cerevisiae deletion strains, locus YPL055C, strain LGE1, active compounds read low 0.951 | S. cerevisiae deletion strains, locus YPL078C, strain atp4, active compounds read low 1.03 | S. cerevisiae deletion strains, locus YPL106C, strain sse1, active compounds read low 1.11 | S. cerevisiae deletion strains, locus YPL240C, strain hsp82, active compounds read low 1.02 | S. cerevisiae deletion strains, locus YPL241C, strain CIN2, active compounds read low 0.991 | S. cerevisiae deletion strains, locus YPL256C, strain CLN2, active compounds read low 0.983 | S. cerevisiae deletion strains, locus YPR119W, strain clb2, active compounds read low 1 | S. cerevisiae deletion strains, locus YPR141C, strain kar3, active compounds read low 1 | S. cerevisiae deletion strains, locus YPR163C, strain tif3, active compounds read low 0.996 | S. cerevisiae deletion strains, locus YPR167C, strain met16, active compounds read low 0.999 | S. cerevisiae deletion strains, strain wtn01, active compounds read low 0.988 | S. cerevisiae strains, strain wild type, active compounds read low 1
